# The list is not random: actives were taken first. Their share in the collection is about 2.6%.
# Ba/F3 V617F tox: lowers viability of Ba/F3 cells expressing EpoR and JAK2V617F | ATP luminescence | inhibition, % at 5.6 µM | 220,000 compounds, 1.1% hits | AID 1446;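 active = inhibition above the campaign mean plus 3 SD over all tested compounds, cut at about 24% in these data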;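 note: cytokine-independent growth of Ba/F3 cells driven by EpoR plus mutant JAK2; 0% = DMSO-treated cells and 100% = JAK inhibitor I control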
# KLF5 inhibitor: suppresses KLF5 promoter-driven expression | 290,000 compounds, 0.23% hits | AID 1700 | DLD-1 KLF5 promoter-luciferase reporter, luminescence | inhibition, % at 5 µM;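 active = inhibition above a per-plate limit of that plate's mean compound inhibition plus 3 SD, cut at about 60% in these data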;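 note: 0% = DMSO wells and 100% = LY294002 at 200 µM; higher means less KLF5 promoter-driven luciferase light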
# BaF3 parental: reduces parental Ba/F3 cell viability, JAK2V617F counter-screen | CellTiter-Glo ATP luminescence | inhibition, % at 5.6 µM | 220,000 compounds, 1.1% hits;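 active = inhibition above a per-campaign cutoff, the mean inhibition of all tested compounds plus 3 SD, cut at about 27% in these data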;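 note: 0% = DMSO wells and 100% = JAK Inhibitor I control wells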
# GPR7 antagonist: antagonists of human GPR7 (neuropeptides B/W receptor 1); P48145; GPR7-expressing cells, fluorescence antagonist assay; inhibition, % at 4.4 µM; 290,000 compounds, 1.1% hits; in the data active = inhibition above about 16%, passing the limit was not always enough;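 note: cells stimulated with the agonist NPW; 0% = agonist with vehicle and 100% = vehicle without agonist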
# Target sequence (P48145 whole entry, looked up): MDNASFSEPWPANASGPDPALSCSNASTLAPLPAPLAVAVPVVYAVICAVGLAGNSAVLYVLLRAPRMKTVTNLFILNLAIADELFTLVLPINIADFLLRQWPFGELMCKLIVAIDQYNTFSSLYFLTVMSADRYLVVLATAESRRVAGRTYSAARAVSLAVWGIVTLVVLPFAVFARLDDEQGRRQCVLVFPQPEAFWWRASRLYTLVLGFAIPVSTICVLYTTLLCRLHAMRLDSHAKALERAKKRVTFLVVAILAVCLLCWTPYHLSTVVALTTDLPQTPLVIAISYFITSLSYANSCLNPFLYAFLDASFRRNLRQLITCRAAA
# IEC-6 cytotox: counter-screen for KLF5 inhibitors: cytotoxicity in IEC-6 cells. IEC-6 cytotoxicity, luminescence viability. inhibition, % at 5 µM. 290,000 compounds, 0.78% hits; in the data active = inhibition above about 22%;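 note: 0% = plate median of test compound wells and 100% = cytotoxic reference compound wells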
# FID counter: displaces DNA intercalator in HCV helicase counter-screen | 290,000 compounds, 0.17% hits | DNA fluorescent intercalator displacement, fluorescence | inhibition, % at 7.9 µM; in the data active = inhibition above about 37%;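 note: 0% = vehicle and 100% = reference compound; higher means more ethidium bromide displaced from hairpin DNA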
# BaF3 tox 2: counter-screen for JAK2V617F inhibitors: parental Ba/F3 viability inhibitors; inhibition, % at 5.6 µM; CellTiter-Glo luminescence; cells kept alive by added IL-3; 580 compounds, 31% hits; shares compounds with Ba/F3 V617F tox;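 active = cell growth inhibition above the hit limit set in the earlier mutant JAK2 cell screen, cut at about 27% in these data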;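 note: plate controls were DMSO-treated cells for no effect and JAK Inhibitor I control wells for full effect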
# JAK2V617F conf: Ba/F3 EpoR-JAK2V617F viability loss, confirmation. inhibition, % at 5.6 µM. 580 compounds, 66% hits. AID 1521. shares compounds with Ba/F3 V617F tox. CellTiter-Glo luminescence;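 active = mean inhibition above the hit cutoff derived in the earlier primary screen, cut at about 25% in these data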;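 note: 0% = DMSO-treated cells and 100% = JAK inhibitor I control wells; higher means lower luminescence from reduced cell ATP and viability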
# Starred values were filed as active, the others as inactive; x = no result given.
SMILES,Ba/F3 V617F tox,KLF5 inhibitor,BaF3 parental,GPR7 antagonist,IEC-6 cytotox,FID counter,BaF3 tox 2,JAK2V617F conf
Cc1ccc(NC(=S)N/N=C/c2ccc(Cl)c([N+](=O)[O-])c2)cc1,-4,-24,5,-5,-2,-5,x,x
Cc1ccccc1C(=O)O/N=C(\N)c1cccc([N+](=O)[O-])c1,-3,-9,0,16,6,7,x,x
CCOc1ccc(NC2=NC(C)(C)N=C(N)N2)cc1,41*,-9,26,-3,-2,8,83*,93*
Cc1ccc(S(=O)(=O)N2CCN(CC(=O)N3CCOCC3)CC2)cc1,x,-24,x,-2,4,-6,x,x
CN1CC(C(=O)O)Cc2c1ccc1ccccc21 (configuration not stated),-1,-25,1,-11,1,3,x,x
O=C(Nc1ccc(NC(=S)NC(=O)C(c2ccccc2)c2ccccc2)cc1)c1ccccc1,28*,-9,8,-3,5,0,29*,64*
Cc1ccccc1Nc1nc(N)nc(CCl)n1,37*,-8,-5,-6,14,-4,-3,9
CC(C)(C)/C(O)=C/c1nc2cc(Cl)ccc2oc1=O,37*,-37,5,-9,-1,5,8,78*
CC1CCN(CCCNC(=O)c2cc3c(Cl)nc4ccccc4c3s2)CC1,34*,-12,11,-3,5,20,4,71*
c1cnc2ccc(C(c3nnnn3C3CCCCC3)N3CCCCC3)cc2c1 (configuration not stated),-1,-38,3,-1,0,-35,x,x
O=C(O[C@@H]1OC2COC(=O)c3cc(O)c(O)c(O)c3-c3c(cc(O)c(O)c3O)C(=O)O[C@@H]([C@H]1O)[C@@H]2O)c1cc(O)c(O)c(O)c1,48*,-20,9,-1,7,-12,-3,-7
CC(=O)N1c2ccc(S(=O)(=O)N3CCCC(C(=O)NCc4ccccc4Cl)C3)cc2CC1C (configuration not stated),x,3,x,-3,-3,-57,x,x
Oc1ccc(/C=N/Nc2nccnc2Cl)c(O)c1,32*,-13,8,-6,-3,-9,71*,91*
COCC(C)n1c(SCC(=O)Nc2oc(C)c3c(C)n[nH]c(=O)c23)nc2ccccc2c1=O (configuration not stated),x,-3,x,-1,0,-31,x,x
O=C(CCOc1ccccc1)N1CCN(c2ccc(O)cc2)CC1,25*,-19,6,-11,0,-9,5,14
NC(=O)C1CCN(c2cc(N3CCOCC3)ccc2[N+](=O)[O-])CC1,2,-15,2,-11,-3,-3,x,x
Cc1ccc(S(=O)(=O)NC2(C(F)(F)F)C(=O)Nc3c2c(=O)[nH]c(=O)n3-c2ccccc2)cc1 (configuration not stated),3,-9,3,3,10,-4,x,x
O=C(NC1CCCCC1)C(c1ccncc1)N(C(=O)Cn1nnc(-c2cccs2)n1)C1CCCC1 (configuration not stated),1,-7,7,3,4,-16,x,x
COc1ccc(C2SCCN2C(=S)Nc2cccc(C(F)(F)F)c2)cc1 (configuration not stated),2,5,7,-3,-1,2,x,x
CC(=O)c1ccc(Sc2nnnn2-c2ccccc2)c([N+](=O)[O-])c1,44*,6,3,-2,2,1,2,83*
CCOc1cc(C#N)c(NC(=O)c2ccco2)cc1OCC,39*,23,15,3,21,-10,17,24*
COCCc1ccc(OCC(O)CNC(C)C)cc1 (configuration not stated),-1,-37,1,-1,-6,6,x,x
Cc1nn(-c2ccccc2)c(C)c1NC(=O)COc1ccc2ccccc2c1,90*,9,4,-2,2,-38,-5,-5
Cc1ccc2nc3c(c(N)c2c1)CCN3c1ccccc1,-1,-16,4,-4,-1,15,x,x
CC(C)CCNC(=O)C(c1ccco1)N(CCCO)C(=O)Cn1nnc(-c2ccc(F)cc2)n1 (configuration not stated),49*,-1,-2,-3,-6,-1,-8,-3
SMILES,Ba/F3 V617F tox,KLF5 inhibitor,BaF3 parental,GPR7 antagonist,IEC-6 cytotox,FID counter,BaF3 tox 2,JAK2V617F conf
Cc1cc(NC(=O)CSc2nc(-c3ccco3)cc(C(F)(F)F)n2)no1,61*,39,5,1,46*,-4,48*,90*
C=CCNC(=S)NNC(=O)c1cccn(Cc2ccc(Cl)cc2Cl)c1=O,30*,-16,-3,-5,-3,-28,-1,0
COc1ccc(F)cc1C(=O)C1CCCN(C(=O)c2cccc(N(C)C)c2)C1 (configuration not stated),102*,-16,5,-12,5,-33,-3,7
CCOC(=S)SCC(=O)Nc1nc(-c2ccc(Br)cc2)cs1,27*,-19,14,13,-5,-6,71*,99*
O=C(c1cccc(N2CCNC2=O)c1)N1CCCC(Nc2cccc(F)c2)C1 (configuration not stated),x,-13,x,-4,-1,-23,x,x
COC(=O)/C=C/c1ccc(OC(=O)OC)c(OC(=O)OC)c1,30*,-92,7,-18,2,1,3,82*
CCOc1ccc(OCc2ccc(C(=O)Nc3ccc(Cl)cn3)o2)cc1,0,-38,4,1,0,-5,x,x
CC(Cl)C(=O)Nc1cc(C(F)(F)F)ccc1N1CCOCC1 (configuration not stated),-4,19,0,-13,0,0,x,x
O=C(CCl)NC(=O)NC12CC3CC(CC(C3)C1)C2,43*,4,-11,7,-4,1,7,93*
O=C(c1sc(N2CCOCC2)nc1-c1ccccc1)N1CCCCC1,8,-7,11,11,8,-41,x,x
O=C(NCc1ccccc1F)c1ccc2c(c1)OCO2,2,-30,7,0,6,1,x,x
O=C(Nc1ccc(Cl)cc1)/C(=C/c1cccc(O)c1)c1nc2ccccc2s1,68*,13,-2,7,4,0,20,98*
Cc1ccc(S(=O)(=O)Nc2ccc(O)c3ccccc23)c(C)c1,x,-29,x,12,2,-10,x,x
Cc1nc(N=C(N)N)nc2ccccc12,34*,-7,20,2,7,3,29*,51*
COc1cc2c(cc1NC(=O)c1cccc([N+](=O)[O-])c1C)oc1ccccc12,53*,-2,1,-14,6,1,-5,5
CCN(CC)S(=O)(=O)c1cccc(C(=O)N[C@H](C(=O)Nc2nc3ccc(F)cc3s2)C(C)C)c1,66*,-5,1,-7,8,1,-1,13
CCOc1ccc(S(=O)(=O)Nc2cc(Sc3ncn[nH]3)c3oc(=O)sc3c2)cc1,0,-35,7,5,-6,-19,x,x
COc1ccccc1CNc1nc(=S)[nH]c2cc(OC)c(OC)cc12,x,11,x,-11,-1,2,x,x
CC1CN(C(=O)/C(C#N)=C2\N=C(NC(=O)c3ccccc3Cl)c3ccccc32)CC(C)O1 (configuration not stated),3,12,6,0,7,2,x,x
CCC(C)c1ccccc1OCC(=O)NN1C(=O)c2ccccc2C1=O (configuration not stated),x,-16,x,-13,-3,-15,x,x

# Screening results (PubChem)
